Laboratory results reported in PubChem BioAssay (Tox21).
Inconclusive results are not listed. A call without a number means that no potency is given here. The source made the active and inactive calls. Calls come from the whole dose curve; as a rule, active = well fitted cell-killing curve with a large enough effect in the repeat runs; inconclusive = weak or mixed curves, or effect the other way; inactive = flat fitted curve, though single readings scatter.

What was measured:
[1] = cAMP Responsive Elements (CRE) small molecule antagonists, cell-based qHTS assay: qHTS cell viability counter screen (AID 2060913); note: nearly all actives have a fitted effect of over 40% in size
In short: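 CRE-bla HEK293T cells (2,000/well, 18 h) given compound plus NKH477 0.25 uM final for 3 h at 37C; viability counter-screen by CellTiter-Glo luminescence in same wells after 30 min.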

[2] = cAMP Responsive Elements (CRE) small molecule agonists, cell-based qHTS assay: qHTS cell viability counter screen (AID 2060914);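 note: viability read after 3 h of compound exposure; nearly all actives have a fitted effect of over 50% in size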
In short: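 CRE-bla HEK 293T cells, plated 18 h at 37 °C, were exposed to compounds for 3 h at 37 °C/5% CO2. Viability was then measured in the same wells by CellTiter-Glo luminescence after 30 min at room temperature.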

Compound: N=C(N)c1ccccc1
- Potency [1]: inactive
- Potency [2]: inactive

Compound: CCCCC(CC)COC(=O)COc1cc(Cl)c(Cl)cc1Cl (configuration not stated)
- Potency [1]: inactive
- Potency [2]: inactive

Compound: C=C(C)C(=O)OCCOC1CC2CC1C1C=CCC21 (configuration not stated)
- Potency [1]: inactive
- Potency [2]: inactive

Compound: CN(C1CCCCC1)S(=O)(=O)c1ccccc1N
- Potency [1]: inactive
- Potency [2]: inactive

Compound: c1ccc2c(c1)ccc1ncccc12
- Potency [1]: inactive
- Potency [2]: inactive

Compound: CC1=C(CC(=O)O)c2cc(F)ccc2/C1=C\c1ccc(S(C)=O)cc1 (configuration not stated)
- Potency [1]: inactive
- Potency [2]: inactive

Compound: C=CCS(=O)(=O)O
- Potency [1]: inactive
- Potency [2]: inactive

Compound: CNC[C@H](O)c1ccc(O)c(O)c1
- Potency [1]: inactive
- Potency [2]: inactive

Compound: CC(C)(CO)[C@@H](O)C(=O)NCCC(=O)O
- Potency [1]: inactive
- Potency [2]: inactive

Compound: C=C(C)OC(C)=O
- Potency [1]: inactive
- Potency [2]: inactive

Compound: CC(C)c1cccc(C(C)C)c1
- Potency [1]: inactive
- Potency [2]: inactive

Compound: Clc1cc(Cl)c(-c2c(Cl)c(Cl)cc(Cl)c2Cl)cc1Cl
- Potency [1]: inactive
- Potency [2]: inactive

Compound: CCOC(=O)c1ccc(C)cc1
- Potency [1]: inactive
- Potency [2]: inactive

Compound: Cc1cc(C(C)(C)C)c(O)c(C(C)(C)C)c1
- Potency [1]: inactive
- Potency [2]: inactive

Compound: COc1ccc(-c2cc(=O)c3c(O)cc(O[C@@H]4O[C@H](CO[C@@H]5O[C@@H](C)[C@H](O)[C@@H](O)[C@H]5O)[C@@H](O)[C@H](O)[C@H]4O)cc3o2)cc1O
- Potency [1]: inactive
- Potency [2]: inactive

Compound: O=C(O)CCc1ccccc1
- Potency [1]: inactive
- Potency [2]: inactive

Compound: O=C1CCc2cc(OCCCCc3nnnn3C3CCCCC3)ccc2N1
- Potency [1]: inactive
- Potency [2]: inactive

Compound: CC1COc2ccccc2N1 (configuration not stated)
- Potency [1]: inactive
- Potency [2]: inactive

Compound: CCCC(C)=O
- Potency [1]: inactive
- Potency [2]: inactive

Compound: Cc1cc(=O)[nH]c(=O)[nH]1
- Potency [1]: inactive
- Potency [2]: inactive

Compound: O=S(=O)(O)c1cccc(S(=O)(=O)O)c1
- Potency [1]: inactive
- Potency [2]: inactive
